“And” between values parts separate entries of the source, which are not always exact repeats. Equal entries are not always repeated. Results filed as inconclusive are left out. Entries that show only a call come without a potency. Where a structure was tested more than once in an assay, its records may differ in their call. The source made the active and inactive calls. The call rests on the fitted dose curve; in most records, active means well fitted activation curve with a large enough effect in the repeat runs; inconclusive means weak or mixed curves; inactive means flat fitted curve, though single readings scatter.
assay: A CellTox Green Cytotoxicity Assay to monitor cytotoxicity in HEK293 cells - 24 hour (AID 1224875); conditions: CellTox Green fluorescence; series mostly up to 76.8 µM; activity change: at the top concentration
Outline: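 Cytotoxicity was tracked continuously in HEK293 cells by a DNA-binding dye excluded from viable cells. Compounds were transferred in DMSO 5 h after seeding; fluorescence was recorded at intervals up to 40 h.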
Further: nearly all actives have a fitted effect of over 45% in size.
Potency means the concentration at half of the fitted maximal effect.

| SMILES | Potency | activity change |
| --- | --- | --- |
| Oc1ccc(O)cc1 | inactive | – |
| CC(CCC(=O)O)(c1ccc(O)cc1)c1ccc(O)cc1 | inactive | – |
| COc1ccc(OC)c(C(O)CNC(=O)CN)c1 (centres undefined) | inactive | – |
| C#C[C@]1(O)CC[C@H]2[C@@H]3CCc4cc(OC)ccc4[C@H]3CC[C@@]21C | – | 23.2% [at 35.3 µM, stronger effect = higher value] (inactive) |
| Nc1ccccc1N | 50.1 µM (active) | – |
| Cc1c(OCC(F)(F)F)ccnc1CS(=O)c1nc2ccccc2[nH]1 (centres undefined) | inactive | – |
| c1ccc2sc(SSN3CCOCC3)nc2c1 | 38.8 µM (active) | – |
| CCCCC(CC)COP(=O)(OCC(CC)CCCC)OCC(CC)CCCC (centres undefined) | inactive | – |
| O=C(Nc1ccc([N+](=O)[O-])cc1Cl)c1cc(Cl)ccc1O | inactive | – |
| CCCC(=O)O | inactive | – |
| CN(C)CCC=C1c2ccccc2CCc2ccccc21 | – | 6.02% [at 35.3 µM, stronger effect = higher value] (inactive) |
| CC(=O)Oc1ccccc1C(=O)Nc1ncc([N+](=O)[O-])s1 | inactive | – |
| O=C(c1ccccc1)c1ccccc1O | – | 28.5% (inactive) |
| Cc1ccc2c(n1)Oc1ccc(C(C)C(=O)OCC(=O)N(C)C)cc1C2 (centres undefined) | inactive | – |
| O=C(/C=C/C=C/c1ccc2c(c1)OCO2)N1CCCCC1 | inactive | – |
| O=CCc1ccccc1 | inactive | – |

| SMILES | Potency | activity change |
| --- | --- | --- |
| CN(C)CCN(Cc1cccs1)c1ccccn1 | inactive | – |
| CCCCOCCOCCOCCO | inactive | – |
| c1cc(N(CC2CO2)CC2CO2)ccc1OCC1CO1 (centres undefined) | inactive | – |
| C#C[C@]1(O)CC[C@H]2[C@@H]3CCC4=Cc5oncc5C[C@]4(C)[C@H]3CC[C@@]21C | inactive | – |
| CCC(C)OC(=O)c1ccc(O)cc1 (centres undefined) | inactive | – |
| OC[C@H]1O[C@@H]2O[C@H]3[C@H](O)[C@@H](O)[C@@H](O[C@H]4[C@H](O)[C@@H](O)[C@@H](O[C@H]5[C@H](O)[C@@H](O)[C@@H](O[C@H]6[C@H](O)[C@@H](O)[C@@H](O[C@H]7[C@H](O)[C@@H](O)[C@@H](O[C@H]8[C@H](O)[C@@H](O)[C@@H](O[C@H]1[C@H](O)[C@H]2O)O[C@@H]8CO)O[C@@H]7CO)O[C@@H]6CO)O[C@@H]5CO)O[C@@H]4CO)O[C@@H]3CO | inactive | – |
| COc1c(Cl)c(Cl)c(Cl)c(Cl)c1Cl | inactive | – |
| S=C(NC1CCCCC1)NC1CCCCC1 | inactive | – |
| O=C1c2cccc(O)c2C(=O)c2c(O)cccc21 | inactive | – |
| CC(=O)O[C@]1(C(C)=O)CC[C@H]2[C@@H]3C=C(Cl)C4=CC(=O)[C@@H]5C[C@@H]5[C@]4(C)[C@H]3CC[C@@]21C | inactive | – |
| CCOCCOCCO | inactive | – |
| COc1ccccc1/C=C/C=O | inactive | – |
| O=C(Nc1ccc(Cl)cc1)Nc1ccc(Cl)c(Cl)c1 | inactive | – |
| C[C@]12CC[C@H]3[C@@H](CCC4=CC(=O)CC[C@@]43C)[C@@H]1CC[C@@H]2C(=O)CO | inactive | – |
| CC(C)Oc1ccc2c(=O)c(-c3ccccc3)coc2c1 | inactive | – |

assay: A CellTox Green Cytotoxicity Assay to monitor cytotoxicity in HepG2 cells - 16 hour (AID 1224876); conditions: CellTox Green fluorescence; series mostly up to 76.8 µM; cytotoxicity increase: at the top concentration
Outline: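 Real-time, homogeneous cytotoxicity readout: dead-cell DNA staining by CellTox Green in HepG2 monolayers, fluorescence measured at timed intervals up to 40 h of continuous compound exposure.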

| SMILES | cytotoxicity increase | Potency |
| --- | --- | --- |
| Cn1cnc([N+](=O)[O-])c1Sc1ncnc2nc[nH]c12 | -13.1% [at 35.3 µM] (inactive) | – |
| Oc1ccc(O)cc1 | – | inactive |
| CC(CCC(=O)O)(c1ccc(O)cc1)c1ccc(O)cc1 | – | inactive |
| COc1ccc(OC)c(C(O)CNC(=O)CN)c1 (centres undefined) | – | inactive |
| C#C[C@]1(O)CC[C@H]2[C@@H]3CCc4cc(OC)ccc4[C@H]3CC[C@@]21C | 18.7% [at 35.3 µM] (inactive) | – |
| Nc1ccccc1N | – | 56.2 µM (active) and inactive |
| c1ccc2c(c1)Oc1ccccc1S2 | – | inactive |
| Cc1c(OCC(F)(F)F)ccnc1CS(=O)c1nc2ccccc2[nH]1 (centres undefined) | – | inactive |
| CC(=O)C1(C)CC2=C(CCCC2(C)C)CC1C (centres undefined) | – | inactive |
| CCCCC(CC)COP(=O)(OCC(CC)CCCC)OCC(CC)CCCC (centres undefined) | – | inactive |
| O=C(Nc1ccc([N+](=O)[O-])cc1Cl)c1cc(Cl)ccc1O | – | inactive and 29.3 nM (active) |
| CCCC(=O)O | – | inactive |
| CCCCc1oc2ccccc2c1C(=O)c1cc(I)c(OCCN(CC)CC)c(I)c1 | – | 44 µM (active) |
| CN(C)CCC=C1c2ccccc2CCc2ccccc21 | – | 24.5 µM (active) |
| CC(=O)Oc1ccccc1C(=O)Nc1ncc([N+](=O)[O-])s1 | – | inactive |
| O=C(c1ccccc1)c1ccccc1O | 6.39% (inactive) | – |
| Cc1ccc2c(n1)Oc1ccc(C(C)C(=O)OCC(=O)N(C)C)cc1C2 (centres undefined) | – | inactive |
| O=C(/C=C/C=C/c1ccc2c(c1)OCO2)N1CCCCC1 | – | inactive |
| O=CCc1ccccc1 | – | inactive |

| SMILES | cytotoxicity increase | Potency |
| --- | --- | --- |
| CN(C)CCN(Cc1cccs1)c1ccccn1 | – | inactive |
| CCCCOCCOCCOCCO | – | inactive |
| c1cc(N(CC2CO2)CC2CO2)ccc1OCC1CO1 (centres undefined) | – | inactive |
| CC1=CC2C3CC(C=C3C)C2C1 (centres undefined) | – | inactive and 24.5 µM (active) |
| OC1CCCCCCCCCCC1 | – | 38.9 µM (active) |
| O=C(c1ccc(OCCN2CCCCC2)cc1)c1c(-c2ccc(O)cc2)sc2cc(O)ccc12 | 23.6% [at 35.3 µM] (inactive) | – |
| C#C[C@]1(O)CC[C@H]2[C@@H]3CCC4=Cc5oncc5C[C@]4(C)[C@H]3CC[C@@]21C | – | inactive |
| CCC(C)OC(=O)c1ccc(O)cc1 (centres undefined) | 13.7% (inactive) | – |
| OC[C@H]1O[C@@H]2O[C@H]3[C@H](O)[C@@H](O)[C@@H](O[C@H]4[C@H](O)[C@@H](O)[C@@H](O[C@H]5[C@H](O)[C@@H](O)[C@@H](O[C@H]6[C@H](O)[C@@H](O)[C@@H](O[C@H]7[C@H](O)[C@@H](O)[C@@H](O[C@H]8[C@H](O)[C@@H](O)[C@@H](O[C@H]1[C@H](O)[C@H]2O)O[C@@H]8CO)O[C@@H]7CO)O[C@@H]6CO)O[C@@H]5CO)O[C@@H]4CO)O[C@@H]3CO | – | inactive |
| COc1c(Cl)c(Cl)c(Cl)c(Cl)c1Cl | – | inactive |
| S=C(NC1CCCCC1)NC1CCCCC1 | – | inactive |
| O=C1c2cccc(O)c2C(=O)c2c(O)cccc21 | – | inactive |
| CC(=O)O[C@]1(C(C)=O)CC[C@H]2[C@@H]3C=C(Cl)C4=CC(=O)[C@@H]5C[C@@H]5[C@]4(C)[C@H]3CC[C@@]21C | – | inactive |
| CCC(C)c1ccccc1O (centres undefined) | – | inactive |
| CCOCCOCCO | – | inactive |
| COc1ccccc1/C=C/C=O | – | inactive |
| O=C(Nc1ccc(Cl)cc1)Nc1ccc(Cl)c(Cl)c1 | – | inactive |
| C[C@]12CC[C@H]3[C@@H](CCC4=CC(=O)CC[C@@]43C)[C@@H]1CC[C@@H]2C(=O)CO | – | inactive |
| CC(C)Oc1ccc2c(=O)c(-c3ccccc3)coc2c1 | – | inactive |

From PubChem BioAssay (Tox21)
